Records with an inconclusive call do not appear. A call without a number means that no potency is given here. The source made the active and inactive calls. Unless noted, calls follow the shape of the dose curve; as a rule, active = well fitted curve in the direction sought with a large enough effect in the repeat runs; inconclusive = weak or mixed curves; inactive = no such curve, though single readings can be large; an effect the other way counts as inactive or inconclusive.
What was measured:
[1] = qHTS assay to identify small molecule antagonists of the sonic hedgehog signaling (Shh) pathway (AID 1259369; calls by dose curve; also: nearly all actives have a fitted effect of over 45% in size; also: potency is read from the fitted curve at half-maximal effect)
Outline: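 For antagonist detection, the reporter line received test compounds together with conditioned medium, incubated 24hr at 37 C, 5% CO2, then luminescence was recorded following 30min room-temperature luciferase reagent incubation.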

[2] = target: Estrogen receptor beta (Homo sapiens) (UniProt Q92731); assay: qHTS assay to identify small molecule antagonists of the estrogen receptor beta (ER-beta) signaling pathway (AID 1259378; active = well fitted inhibition curve with a large enough effect in the signal ratio in the repeat runs, not every such curve was filed as active; the % refers to the signal ratio; also: potency is read from the fitted curve at half-maximal effect)
Outline: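 Antagonist mode: compounds added to beta-lactamase reporter HEK293T ER-beta-UAS cells stimulated with E2 (1nM final), 16 hr at 37C. LiveBLAzer B/G FRET substrate, 2 hours room temperature, fluorescence read-out.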

[3] = qHTS assay to identify small molecule agonists of the androgen receptor (AR) signaling pathway in the presence of an antagonist - cell viability counter screen (AID 1259379);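 also: MDA-kb2 human breast cancer cells carrying an MMTV luciferase reporter; series mostly up to about 92 µM; nearly all actives have a fitted effect of over 25% in size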
Outline: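 Seed MDA-kb2 at 3,000 cells/well; incubate 5 hr, 37C, 0% CO2. Add nilutamide to 3.0uM final, then pin compounds at 15 concentrations. Incubate 16 hr. Add CellTiter-Fluor at 15 hr, read fluorescence after 1 hr.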

[4] = qHTS assay to identify small molecule agonists of the estrogen receptor beta (ER-beta) signaling pathway - cell viability counter screen (AID 1259380); also: nearly all actives have a fitted effect of over 30% in size; also: potency is read from the fitted curve at half-maximal effect
Outline: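 CellTiter-Glo read, 30 min RT, same wells as bla assay; cells ER-beta-UAS-bla HEK293T; 16 hr compound, 37C; medium 2% charcoal-stripped FBS.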

[5] = qHTS assay to identify small molecule antagonists of the estrogen receptor beta (ER-beta) signaling pathway - cell viability counter screen (AID 1259382);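 also: HEK293T cells carrying ER-beta-UAS-bla reporter stimulated with estradiol; series mostly up to about 92 µM; nearly all actives have a fitted effect of over 55% in size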
Outline: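 In this multiplexed counter screen, cells were seeded at 2,000 per well in medium with 2% charcoal-stripped FBS and incubated 6 hr before compound and 1nM final E2 were added. Sixteen hours later, ATP-based luminescence reported viability.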

[6] = target: Estrogen receptor (Homo sapiens) (UniProt P03372); assay: qHTS assay to identify small molecule agonists of the estrogen receptor alpha (ER-alpha) signaling pathway in the presence of an antagonist (AID 1259383; calls by dose curve; also: nearly all actives have a fitted effect of over 15% in size; also: potency is read from the fitted curve at half-maximal effect; as to activation: top concentration of the series differs between compounds)
Outline: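 Stably transfected VM7Luc4E2 reporter cells, kept 5 days in charcoal-stripped serum, received ICI-182,780 at 10.0nM final before compound addition. Following 22hr incubation at 37C and 5% CO2, luciferase signal was read by luminescence.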

[7] = qHTS assay to identify small molecule agonists or antagonists of the thyroid stimulating hormone receptor (TSHR) signaling pathway - wild type cell line counter screen (AID 1259384; calls by dose curve)
Outline: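 Counter screen in untransfected Hek293: compounds (15-point titration, triplicate) plus phosphodiesterase inhibitor Ro20-1724 added after 18 h plating; 30 min RT. Intracellular cAMP via competitive d2/cryptate immunoassay, 1 h incubation.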

[8] = qHTS assay to identify small molecule antagonists of the TGF-beta/Smad signaling pathway - cell viability counter screen (AID 1346824); also: nearly all actives have a fitted effect of over 50% in size
Outline: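 Cytotoxicity counter-screen run in the same wells as the beta-lactamase Smad reporter read: CellTiter-Glo luminescence after 30 min at room temperature. HEK 293T SBE-bla cells had 5 hr compound exposure at 37 C with TGF-beta1 (0.25 ng/mL stock).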

[9] = qHTS assay to identify small molecule agonists of the TGF-beta/Smad signaling pathway - cell viability counter screen (AID 1346829); also: top concentration of the series differs between compounds; nearly all actives have a fitted effect of over 45% in size
Outline: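 After overnight seating at 37 C and 5% CO2, reporter cells got compounds for 5 hr and FRET substrate for 2 hr; cell viability then came from CellTiter-Glo luminescence.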

[10] = qHTS assay to identify small molecule agonists of the estrogen receptor alpha (ER-alpha) signaling pathway in the presence of an antagonist - cell viability counter screen (AID 1259386);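 also: series mostly up to about 92 µM; cells exposed to compounds for 22 h at 37 °C before the viability read; nearly all actives have a fitted effect of over 30% in size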
Outline: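 Viability counter screen using VM7Luc4E2 (full-length ER-alpha, four ERE-luciferase). The cells were treated with compounds alongside ICI-182,780 10.0nM for 22hr, and live-cell protease fluorescence was quantified with CellTiter-Fluor.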

[11] = target: Progesterone receptor (Homo sapiens) (UniProt P06401); assay: qHTS assay to identify small molecule agonists of the progesterone receptor (PR) signaling pathway (AID 1346784; calls by dose curve; also: nearly all actives have a fitted effect of over 30% in size)
Outline: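 Compounds were tested for PR agonism in HEK 293T cells bearing a beta-lactamase gene under UAS control. Treatment lasted 16 hr at 37C; signal came from fluorescence of a FRET substrate.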

[12] = qHTS assay to identify small molecule antagonists of the progesterone receptor (PR) signaling pathway - cell viability counter screen (AID 1346798); also: series mostly up to about 92 µM; nearly all actives have a fitted effect of over 50% in size
Outline: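 Following a 4 hr attachment, PR-UAS-bla HEK293T cells in charcoal-stripped FBS medium were exposed to compounds with R5020 for 16 hr; CellTiter-Glo was added and luminescence read after 30 min at room temperature.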

[13] = qHTS assay to identify small molecule agonists of the progesterone receptor (PR) signaling pathway - cell viability counter screen (AID 1346799; calls by dose curve; also: nearly all actives have a fitted effect of over 45% in size)
Outline: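 Here, 3,000 PR-UAS-bla HEK293T cells per well were treated with compounds for 16 hr after a 6 hr preincubation at 37C and 5% CO2; cell viability is the CellTiter-Glo luminescence signal.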

[14] = qHTS assay to identify small molecule agonists of the TGF-beta/Smad signaling pathway (AID 1346859; active = well fitted activation curve with a large enough effect in the signal ratio in the repeat runs, not every such curve was filed as active; the % refers to the signal ratio; also: series mostly up to about 77 µM)
Outline: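 Each well held 4,000 SBE-bla HEK 293T cells incubated overnight before compound addition; 5 hr later the cleavable FRET substrate went on for 2 hr at room temperature, and fluorescence was read at two emissions.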

[15] = target: Thyrotropin-releasing hormone receptor (Homo sapiens) (UniProt P34981); assay: qHTS assay to identify small molecule antagonists of the thyrotropin-releasing hormone receptor (TRHR) signaling pathway (AID 1346877; active = well fitted inhibition curve with a large enough effect in the repeat runs, not every such curve was filed as active; also: series mostly up to about 51 µM)
Outline: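 Following an 18 h incubation at 37 °C and a 2 h calcium dye load, TRHR-HEK293 cells were exposed to compound (5 min, room temperature) and challenged with TRH, 1 nM final.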

[16] = target: Thyrotropin-releasing hormone receptor (Homo sapiens) (UniProt P34981); assay: qHTS assay to identify small molecule agonists of the thyrotropin-releasing hormone receptor (TRHR) signaling pathway (AID 1346891; calls by dose curve; also: series mostly up to about 58 µM)
Outline: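 Screening of agonists relied on calcium signalling in HEK293 cells expressing human TRHR: dye loading 2 h at 37 °C preceded compound addition and a 3-min fluorescence time course.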

[17] = target: Progesterone receptor (Homo sapiens) (UniProt P06401); assay: qHTS assay to identify small molecule antagonists of the progesterone receptor (PR) signaling pathway (AID 1346795; active = well fitted inhibition curve with a large enough effect in the signal ratio in the repeat runs, not every such curve was filed as active; the % refers to the signal ratio)
Outline: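 In HEK293T cells bearing the PR-UAS-bla reporter, compound effects on promegestone-driven (1 nM) beta-lactamase expression are assessed after 16 hr using a fluorescent FRET substrate incubated 2 hr at room temperature.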

[18] = target: Thyrotropin receptor (Homo sapiens) (UniProt P16473); assay: qHTS assay to identify small molecule antagonists of the thyroid stimulating hormone receptor (TSHR) signaling pathway (AID 1259385; calls by dose curve; also: nearly all actives have a fitted effect of over 20% in size)
Outline: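 Antagonist mode: compound-treated TSHR-expressing HEK293 cells were stimulated with 1.5 ng/mL TSH (final) in presence of Ro20-1724 for 30 min at RT. HTRF cAMP detection after 1 h; each compound tested at 15 concentrations, triplicate.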

Sequence of Thyrotropin-releasing hormone receptor (Homo sapiens) (P34981 whole entry, looked up): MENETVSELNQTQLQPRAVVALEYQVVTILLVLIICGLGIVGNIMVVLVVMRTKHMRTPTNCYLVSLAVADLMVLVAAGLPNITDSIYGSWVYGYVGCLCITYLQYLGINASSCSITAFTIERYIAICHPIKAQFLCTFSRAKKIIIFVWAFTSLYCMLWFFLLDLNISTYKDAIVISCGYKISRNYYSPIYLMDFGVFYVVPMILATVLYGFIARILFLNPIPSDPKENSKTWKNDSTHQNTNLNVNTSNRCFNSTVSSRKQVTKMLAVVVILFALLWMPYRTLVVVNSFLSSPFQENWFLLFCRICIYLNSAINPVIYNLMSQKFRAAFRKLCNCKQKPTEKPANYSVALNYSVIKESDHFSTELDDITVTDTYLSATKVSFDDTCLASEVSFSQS
Sequence of Estrogen receptor (Homo sapiens) (P03372 whole entry, looked up): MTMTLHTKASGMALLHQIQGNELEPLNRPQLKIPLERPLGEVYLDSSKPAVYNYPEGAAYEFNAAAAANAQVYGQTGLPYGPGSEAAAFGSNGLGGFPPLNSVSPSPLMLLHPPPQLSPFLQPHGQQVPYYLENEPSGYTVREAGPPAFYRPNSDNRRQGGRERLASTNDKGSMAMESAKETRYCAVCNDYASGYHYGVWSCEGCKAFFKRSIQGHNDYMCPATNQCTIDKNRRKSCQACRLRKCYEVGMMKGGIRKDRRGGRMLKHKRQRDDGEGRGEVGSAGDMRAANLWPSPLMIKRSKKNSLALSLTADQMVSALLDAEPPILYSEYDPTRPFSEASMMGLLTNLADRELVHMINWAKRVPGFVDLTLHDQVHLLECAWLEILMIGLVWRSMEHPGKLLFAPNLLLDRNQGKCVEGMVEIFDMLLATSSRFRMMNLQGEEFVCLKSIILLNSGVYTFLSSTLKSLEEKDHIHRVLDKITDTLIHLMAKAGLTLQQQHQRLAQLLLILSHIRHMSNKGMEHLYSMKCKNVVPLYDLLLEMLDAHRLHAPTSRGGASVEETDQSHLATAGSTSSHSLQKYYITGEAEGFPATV
Sequence of Estrogen receptor beta (Homo sapiens) (Q92731 whole entry, looked up): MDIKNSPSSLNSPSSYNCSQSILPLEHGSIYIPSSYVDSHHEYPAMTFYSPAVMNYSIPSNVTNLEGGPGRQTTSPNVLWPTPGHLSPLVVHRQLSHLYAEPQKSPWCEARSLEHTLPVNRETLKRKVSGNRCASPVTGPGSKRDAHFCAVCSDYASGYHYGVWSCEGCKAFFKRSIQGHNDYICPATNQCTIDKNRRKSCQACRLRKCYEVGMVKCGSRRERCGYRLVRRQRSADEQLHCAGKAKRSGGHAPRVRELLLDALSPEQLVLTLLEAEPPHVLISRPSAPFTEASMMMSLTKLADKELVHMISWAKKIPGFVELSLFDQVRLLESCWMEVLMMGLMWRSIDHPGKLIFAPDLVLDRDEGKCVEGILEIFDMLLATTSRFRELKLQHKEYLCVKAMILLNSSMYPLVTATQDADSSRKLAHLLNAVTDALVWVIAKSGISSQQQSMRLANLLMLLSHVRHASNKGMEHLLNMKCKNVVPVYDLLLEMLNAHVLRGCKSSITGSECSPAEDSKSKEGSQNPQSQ
Sequence of Progesterone receptor (Homo sapiens) (P06401 whole entry, looked up): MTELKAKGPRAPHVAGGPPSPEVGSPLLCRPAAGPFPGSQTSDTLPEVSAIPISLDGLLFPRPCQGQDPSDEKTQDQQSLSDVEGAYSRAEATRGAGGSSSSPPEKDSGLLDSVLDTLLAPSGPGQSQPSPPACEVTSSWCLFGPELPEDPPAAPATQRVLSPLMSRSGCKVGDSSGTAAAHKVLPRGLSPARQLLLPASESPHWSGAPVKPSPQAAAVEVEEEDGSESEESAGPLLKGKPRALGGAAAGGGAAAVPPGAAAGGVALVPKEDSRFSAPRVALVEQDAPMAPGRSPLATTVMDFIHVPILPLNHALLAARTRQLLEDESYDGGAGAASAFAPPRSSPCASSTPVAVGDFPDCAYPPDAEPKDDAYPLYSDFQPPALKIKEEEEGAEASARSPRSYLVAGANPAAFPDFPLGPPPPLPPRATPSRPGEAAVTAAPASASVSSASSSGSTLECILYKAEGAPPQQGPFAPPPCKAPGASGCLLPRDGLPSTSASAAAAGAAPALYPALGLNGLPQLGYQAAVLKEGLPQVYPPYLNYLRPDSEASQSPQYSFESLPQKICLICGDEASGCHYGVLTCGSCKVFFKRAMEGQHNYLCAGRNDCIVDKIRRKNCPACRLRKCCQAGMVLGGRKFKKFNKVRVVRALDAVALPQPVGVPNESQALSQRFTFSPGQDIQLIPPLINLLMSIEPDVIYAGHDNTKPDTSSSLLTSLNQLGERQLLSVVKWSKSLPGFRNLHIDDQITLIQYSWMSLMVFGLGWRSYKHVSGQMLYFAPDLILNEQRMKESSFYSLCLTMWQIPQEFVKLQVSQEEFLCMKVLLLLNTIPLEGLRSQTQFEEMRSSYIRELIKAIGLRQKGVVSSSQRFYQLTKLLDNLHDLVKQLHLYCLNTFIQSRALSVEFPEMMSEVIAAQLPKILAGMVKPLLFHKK
Sequence of Thyrotropin receptor (Homo sapiens) (P16473 whole entry, looked up): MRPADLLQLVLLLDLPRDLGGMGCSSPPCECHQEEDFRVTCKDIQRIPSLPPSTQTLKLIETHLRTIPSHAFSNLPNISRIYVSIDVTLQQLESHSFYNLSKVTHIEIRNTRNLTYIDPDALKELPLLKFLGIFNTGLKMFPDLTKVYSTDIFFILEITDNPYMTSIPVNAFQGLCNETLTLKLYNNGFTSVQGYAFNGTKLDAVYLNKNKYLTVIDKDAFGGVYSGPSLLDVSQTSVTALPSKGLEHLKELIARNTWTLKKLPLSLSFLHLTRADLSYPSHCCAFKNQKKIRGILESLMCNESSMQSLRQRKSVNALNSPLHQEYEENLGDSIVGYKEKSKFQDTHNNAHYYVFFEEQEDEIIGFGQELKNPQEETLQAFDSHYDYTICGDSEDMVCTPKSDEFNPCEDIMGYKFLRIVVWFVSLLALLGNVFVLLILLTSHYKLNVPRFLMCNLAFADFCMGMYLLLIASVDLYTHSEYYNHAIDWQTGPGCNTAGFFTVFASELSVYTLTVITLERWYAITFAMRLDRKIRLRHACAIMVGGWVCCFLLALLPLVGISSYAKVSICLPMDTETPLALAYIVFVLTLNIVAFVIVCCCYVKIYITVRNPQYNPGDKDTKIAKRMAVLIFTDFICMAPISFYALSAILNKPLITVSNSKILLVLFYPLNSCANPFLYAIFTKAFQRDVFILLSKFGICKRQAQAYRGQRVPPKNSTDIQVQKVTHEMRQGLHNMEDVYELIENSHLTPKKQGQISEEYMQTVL

SMILES | Potency [1] | Potency [2] | Potency [3] | Potency [4] | Potency [5] | Potency [6] | Potency [7] | Potency [8] | Potency [9] | Potency [10] | outcome [11] | Potency [12] | Potency [13] | outcome [14] | outcome [15] | Potency [16] | Potency [17] | Potency [18]
CCCCCOC(=O)c1ccc(O)cc1 | 39 µM (active) | 24.6 µM (active) | inactive | 55.1 µM (active) | inactive | 31 µM (active) | inactive | inactive | inactive |  |  |  |  |  |  |  |  | 
CC(C(=O)O)c1ccc(-c2ccccc2)c(F)c1 (centres undefined) | inactive | inactive |  | inactive | inactive | inactive |  | inactive | inactive | inactive |  |  |  |  |  |  |  | 
C=CC(=O)OCC(C)OCC(C)OCC(C)OC(=O)C=C (centres undefined) | 9.69 µM (active) | 61.1 µM (active) |  |  | inactive | inactive |  | inactive |  |  | inactive | inactive | inactive | inactive | inactive | inactive |  | 
CC(C)(C)c1cc(CCC(=O)OCC(COC(=O)CCc2cc(C(C)(C)C)c(O)c(C(C)(C)C)c2)(COC(=O)CCc2cc(C(C)(C)C)c(O)c(C(C)(C)C)c2)COC(=O)CCc2cc(C(C)(C)C)c(O)c(C(C)(C)C)c2)cc(C(C)(C)C)c1O | inactive | inactive | inactive | inactive | inactive | inactive | inactive | inactive | inactive | inactive | inactive | inactive | inactive | inactive | inactive | inactive | inactive | 
NC1CCN(c2nc3c(cc2F)c(=O)c(C(=O)O)cn3-c2ccc(F)cc2F)C1 (centres undefined) | inactive |  | inactive | inactive | inactive | inactive | inactive | inactive | inactive | inactive |  | inactive |  | inactive | inactive | inactive |  | inactive

Reference: PubChem BioAssay (Tox21)
